Assay results from PubChem BioAssay AID504834 (National Center for Advancing Translational Sciences (NCATS), 2011).
Among all 320,000 compounds or so, about 22,000 (6.9%) were called active. Another 27% or so got no clear call; they are omitted. This excerpt belongs to a sample that is enriched for actives. Values without a mark were called inactive. Calls come from the whole dose curve; as a rule, active = well fitted inhibition curve with a large enough effect; inconclusive = small, poorly fitted or top-dose-only effect, or another doubt; inactive = no such curve, though single readings can be large or run the other way.

test: Primary qHTS for delayed death inhibitors of the malarial parasite plastid, 96 hour incubation; conditions: P. falciparum luciferase reporter growth; series mostly up to 28.7 µM; activity change, negative = inhibition: at the top concentration
From the text: The goal of this screen is to discover new antimalarial compounds that act by inhibiting the development of the apicoplast in the malarial parasite Plasmodium falciparum. The biochemical processes that make this organelle essential for erythrocytic stage parasites are not well understood. However, antibiotics such as azithromycin and tetracycline, which target the apicoplast translational machinery, have a potent antimalarial effect.
We have developed a cell-based assay that measures parasite growth based on the expression of an integrated copy of a firefly luciferase reporter. To detect small molecules that cause this "delayed death" phenotype, erythrocytes infected with the luciferase-expressing parasites were incubated with compounds for either one or two generations, corresponding to 48 and 96 hours, respectively. Compounds that inhibit parasite growth in the second generation, but not the first, should be enriched in antimalarials that target the apicoplast. Growth inhibition is detected by a decrease in luciferase activity.
Assay Provider: David Fidock and Eric Ekland, Columbia University
Keywords: NIH Roadmap, MLPCN, MLI, MLSMR, qHTS, NCGC, qHTS, malaria, luciferase, viability
Four microliters of infected erythrocytes (2% hematocrit, 0.05% parasitemia final concentration) in culture medium were dispensed and the plates incubated for 96 hours at 37 C in 5% CO2. Two microliters of luciferase detection reagent was added and luminescence was detected by a ViewLux (PerkinElmer) reader.
% is set by controls: 0 for no effect and ±100 for the full control effect; potency is the fitted concentration of half-maximal effect.

SMILES	activity change, negative = inhibition [%]	Potency
COc1ccc(C2OC(=O)CC2C(=O)NC(C)C)cc1 (centres undefined)		0.586 µM (active)
COc1ccc(CCNC(=O)c2nnc(CS(=O)(=O)c3ccccc3)o2)cc1OC	21.2	
O=C(COC(=O)Cc1ccc(F)cc1)Nc1cc(S(=O)(=O)N2CCOCC2)ccc1N1CCCC1	-12.5	
COc1cc(C#Cc2ccc3cc(CCCO)oc(=O)c3c2)cc(OC)c1	-9.41	
CCOC(=O)C(C)n1cnc2scc(-c3ccc(C)c(C)c3)c2c1=O (centres undefined)	-3.94	
NC(=O)c1ccsc1NC(=O)COC(=O)Cc1n[nH]c(=O)c2ccccc12	56.7	
COC(=O)c1cc(NC(=O)c2cccnc2)ccc1N1CCOCC1	-4.07	
COc1ccc(C(=O)OCC(=O)NCCCc2ccccc2)cc1OC	9.81	
O=C(Nc1cccc(Cl)c1)c1cc(S(=O)(=O)N2CCCCC2)c[nH]1	51.3	
COc1ccc(C)cc1-n1nnnc1SCC(=O)c1cc(C)n(Cc2ccco2)c1C		10.4 µM (active)
CCCn1c(C(O)c2ccc(OCC)cc2)nc2ccccc21 (centres undefined)	69.5	
CC1CN(C(=O)CCC(=O)NCc2cccnc2)c2ccccc2O1 (centres undefined)	23.8	
CC1=NN(C(=O)CCc2ccccc2O)C(O)(C(F)(F)F)C1 (centres undefined)	-3.05	
CCOc1ccc(-c2nc(C)sc2CC(=O)O)cc1	-1.13	
O=C1C=CC(=O)N1c1ccc(N2CCCCC2)cc1	-18.3	
Cc1ccc(CS(=O)(=O)CCC(=O)NCc2ccc(F)cc2)cc1	-0.448	
CCOc1ccc(NC(=O)CC2C(=O)N(c3ccccc3)C(=O)N2CCOC)cc1 (centres undefined)	35.9	
Cc1cc(SCc2c(F)cccc2Cl)nc(=O)[nH]1		11.7 µM (active)
Cc1ccc2[nH]c(C)c(CCNC(=O)NC3CCCCC3)c2c1		1.47 µM (active)
COc1cccc(NC(=O)C(Sc2nc3ccccc3c(=O)n2CC(C)C)c2ccccc2)c1 (centres undefined)		2.62 µM (active)
Cn1c2ccccc2c(=O)c2c(=O)n(Cc3ccco3)c(COc3ccccc3)nc21		7.38 µM (active)
Cc1cccc(-c2oc3ccc(-c4ccc5c(c4)OCO5)cc3c2C#Cc2cncn2C)c1		1.17 µM (active)

SMILES	activity change, negative = inhibition [%]	Potency
Cc1noc(C)c1C(=O)OCC(=O)/C=C1\N(C)c2ccccc2C1(C)C	-15.2	
Cc1nc2sccn2c(=O)c1S(=O)(=O)NCCc1ccccc1	0	
CC(C)N(C(=O)c1ccc(-c2ccccc2F)cc1)C(C)C		4.65 µM (active)
Cc1ccccc1C1=NC(C(F)(F)F)(C(F)(F)F)c2c(n(-c3ccc(F)cc3)c(=O)[nH]c2=O)N1		11.7 µM (active)
COc1cc(NC(=S)N2CCCC(C)C2)cc(OC)c1OC (centres undefined)		10.4 µM (active)
O=C(CCc1nc2ccccc2c(=O)[nH]1)OCC(=O)c1cccc(Cl)c1	51.6	
O=C(CCc1ccccc1)NCc1cccnc1	12.9	
Cc1nnc(SCCCn2c(N3CCCCC3)nc3c2c(=O)[nH]c(=O)n3C)s1		2.08 µM (active)
COc1ccc(CNC(=O)c2ccc(Br)s2)cc1OC	5.99	
O=[N+]([O-])c1ccc(O)c(/C=N/Nc2ccccc2[N+](=O)[O-])c1	8.78	
O=C(NCC1CCCO1)c1ccc(S(=O)(=O)Nc2ccc(F)cc2)cc1 (centres undefined)	33.4	
CCc1nc2sc(C(=O)O)c(N)c2c2c1CCCC2	-8.46	
Cn1c(=O)[nH]c(=O)c2c1nc(Br)n2CCCCSc1nc2ccccc2o1	30.3	
Cc1ccc(CSCC2Nc3ccc(C(=O)N4CCN(c5ccc(F)cc5)CC4)cc3NC2=O)cc1 (centres undefined)	-3.25	
C#CCOCCOCCOCCNc1nc(N2CCN(C(=O)CCCCCCCCCCNC(=O)[C@H](CCCCN)n3cc(C)nn3)CC2)nc(N2CCN(C(=O)CCCCCCCCCCNC(=O)[C@H](CO)n3cc(CCCSC)nn3)CC2)n1		0.294 µM (active)
O=C(O)c1ccc2c(=O)n3c(nc2c1)/C(=C/c1ccc(Cl)c([N+](=O)[O-])c1)CC3	-21.2	
CSc1ncccc1C(=O)NCc1ccccc1Cl	18	
Cc1nn(Cc2ccc(Cl)cc2)c(Cl)c1/C=N/NC(=O)CNc1ccccc1F		9.28 µM (active)
COc1ccc(CCNC(=O)COC(=O)C2CC2C)cc1 (centres undefined)	-20.6	
CCOC(=O)COn1c(=O)c(-c2ccc(OCC)cc2)[n+]([O-])c2ccccc21	80.9	
O=C(COc1ccc(F)cc1)N(CC1=CCS(=O)(=O)C1)c1ccccc1	8.32	
O=C1CCN(Cc2ccc([N+](=O)[O-])cc2)CCN1[C@H](CO)Cc1ccccc1	3	

SMILES	activity change, negative = inhibition [%]	Potency
CC(=O)N1c2ccc(S(=O)(=O)N3CCCC(C(=O)Nc4cccc(Cl)c4)C3)cc2CC1C (centres undefined)	-15.3	
COc1ccc(OC)c(C(O)c2nc3ccccc3n2C)c1 (centres undefined)	-5.13	
Cc1ccc(S(=O)(=O)N(C)C)cc1NC(=O)c1ccc(-n2cncn2)c([N+](=O)[O-])c1	-7.86	
Cc1c(CC(=O)NCC(=O)NCC(=O)O)c(=O)oc2cc3oc4c(c3cc12)CCCC4	45.5	
CSc1ccc(Cl)c(C(=O)OCC(=O)N2CCNC2=O)c1	-21.6	
COc1ccc(S(=O)(=O)N2CCN(C(=O)N(C)C)C2C)cc1 (centres undefined)	27.7	
COc1ccccc1CNC(=O)CCCn1c(=O)c2ccccc2n(CC(=O)NC2CCCC2)c1=O		4.65 µM (active)
COc1cccc(S(=O)(=O)NCc2ccc(C(=O)NCc3ccccn3)cc2)c1		2.94 µM (active)
N#Cc1nc(Cc2ccccc2)oc1NCCc1ccccc1	0.675	
CC(CCc1ccc(O)cc1)NCc1ccc(Cl)cc1Cl (centres undefined)	22.2	
CCn1c(SCC(=O)Nc2cc(C)c(Cl)cc2OC)nnc1-c1ccco1	29.3	
Cn1c(N)c(C(=O)COC(=O)c2cnc(Cl)c(Cl)c2)c(=O)n(C)c1=O	7.7	
CCCCOC(=O)CCCc1ccc([N+](=O)[O-])cc1[N+](=O)[O-]	6.22	
Cc1cc(NC(=O)C(C)N2C(=O)c3ccccc3S2(=O)=O)no1 (centres undefined)	50.7	
O=C1c2oc3ccc(Br)cc3c(=O)c2C(c2cccc(F)c2)N1CCO (centres undefined)	61.8	
CCOC(=O)N1CCN(C(=O)CN(c2ccc(C)c(C)c2)S(=O)(=O)c2ccccc2)CC1	21.9	
CSc1sc(C(=O)NNC(=O)c2ccc(Cl)cc2)c2c1C=CCC2	-3.23	
O=C(Nc1ccccc1N1CCOCC1)c1ccncc1	0.269	
Cn1c(SCC(=O)NC2CCCCC2)nnc1-c1ccc(N)cc1	31.1	
O=S(=O)(c1ccc(SCc2ccc(Br)cc2)nc1)N1CCOCC1	-31.3	
CCOC(=O)[C@@H]1[C@H]2COc3ccc(Br)cc3[C@H]2N2C(=O)N(c3ccc(Cl)cc3)C(=O)[C@@]12C		11.7 µM (active)
O=C1N[C@@H](Cc2ccccc2)C(=O)N2[C@H]1C[C@]1(Br)c3ccccc3N(S(=O)(=O)c3ccccc3)[C@H]21	-39.5	

SMILES	activity change, negative = inhibition [%]	Potency
CC(O)c1nc2c(c(=O)n(C)c(=O)n2C)n1C (centres undefined)	101	
CC(C)(C)c1csc(NC2=NS(=O)(=O)c3ccccc32)n1	0	
c1ccc(COc2nsnc2N2CCOCC2)cc1	2.16	
O=C(NCC1CCCO1)/C(=C/c1ccc(Cl)cc1)NC(=O)c1ccccc1 (centres undefined)	-28.1	
COc1ccc(S(=O)(=O)N2CCOCC2)cc1NC(=O)COc1ccccc1	-0.938	
CC[N+](C)(CC)CCC[n+]1c(-c2ccccc2)c2cc(N)ccc2c2ccc(N)cc21		0.233 µM (active)
Cc1ccc(C)c(NC(=O)COC(=O)CSc2ccccc2)c1	-20.2	
O=C(NCc1ccccc1)C1CCN(C(=O)Cc2ccccc2)CC1	-21.4	
CN1CCN(C(=O)C2=C[C@H](c3ccc4c(c3)OCO4)C[C@H](OCc3ccc(CO)cc3)O2)CC1	-0.234	
CC(=O)c1cc2c(cc1NC(=O)Cn1nc(-c3ccc(F)cc3)ccc1=O)OCO2	23.7	
Cc1nnc(Nc2ccccc2F)s1	3.63	
O=C(Nc1ccc(C(=O)N2CCCCC2)cc1)c1cccc([N+](=O)[O-])c1	-8.03	
Cc1cccc([C@@H]2[C@@H]3C(=O)N(C)C(=O)[C@@H]3[C@@H]3C(=O)Nc4ccccc4C(=O)N23)c1	35.7	
Cc1ccc(C(C)C)cc1OCCN1CCCC1	-7.33	
O=C(CCc1nnc2ccc(NCCCN3CCCC3=O)nn12)NCc1ccccc1Cl	-20.1	
COC(=O)[C@@H]1CCCN1C(=O)c1cc(COc2cccc3cccnc23)on1	-7.96	
OC1CCCN(c2ncnc3c2nnn3Cc2c(F)cccc2Cl)C1 (centres undefined)	45.1	
CCOC(=O)CCc1c(C)c2ccc(OCc3nn[nH]n3)c(C)c2oc1=O	-14.7	
COc1cc(C2/C(=C(\O)c3ccc4c(c3)CC(C)O4)C(=O)C(=O)N2c2nnc(C)s2)cc(OC)c1OC (centres undefined)	-12.3	
Nc1ccc(Cl)c(S(=O)(=O)Nc2ccccc2Cl)c1	4.92	
O=C1NS(=O)(=O)c2ccccc21	13.4	
CCn1c(=O)c([N+](=O)[O-])c(NCc2ccc3c(c2)OCO3)c2ccccc21	35.4	

SMILES	activity change, negative = inhibition [%]	Potency
COCCN(C(=O)CCC(=O)Nc1ccccn1)C(C(=O)NCCC(C)C)c1ccc(OC)cc1 (centres undefined)		0.522 µM (active)
COc1ccc(Cc2nc(-c3ccccn3)no2)cc1OC	14.9	
CCCc1ccc(C(=O)COC(=O)CN2C(=O)NC3(CCCCC3C)C2=O)cc1 (centres undefined)	-10.4	
COc1ccc(Cl)cc1NS(=O)(=O)c1cccc(C(=O)NCC2CCCO2)c1 (centres undefined)	0.0416	
Cc1cc(N=Nc2ccc3ccccc3c2)ccc1O	85.3	
c1ccc(-c2cc(N3CCCCC3)c3ccccc3n2)cc1		9.28 µM (active)
O=C(Nc1cccc(-c2cccc(Cl)c2)c1)C1CCN(C2CCC2)CC1		10.4 µM (active)
COc1cc(-c2nnc(NC(=O)C3=COCCO3)o2)cc(OC)c1OC	-2.47	
NC(=O)C(Cc1ccccc1)NC(=O)C12CC3CC(CC(C3)C1)C2 (centres undefined)	11.1	
Cc1ccc2c(c1)N(CC(=O)N1CCC(C)CC1)C(=O)c1cccnc1O2	3.29	
CC(=O)c1ccc(S(=O)(=O)N2CCC(Oc3ccc(-n4cnnn4)cc3)CC2)cc1	-14.5	
COCCNC(=O)C(c1ccc(C)cc1)N(C(=O)CCC(=O)Nc1ccccn1)c1cccc(C)c1 (centres undefined)	7.39	
COc1ccccc1N(CC(=O)N1CCCCC1)S(=O)(=O)c1ccccc1		11.7 µM (active)
CC(=O)Nc1ccc(Oc2ccc3c(c2)C(=O)NC3=O)cc1	-18.9	
Cc1ccc(-c2cc(C(=O)NCc3cn(C)nc3C)c3cc(Br)ccc3n2)cc1		13.1 µM (active)
Cc1cccc(C)c1N1C(=O)CN(Cc2ccccc2)C1=S	23	
Cn1nc(C(F)(F)F)cc1C(=O)O	36.7	
CCCNC(=O)NCc1ccc(N2CCCC2=O)cc1	-6.7	
CC1CCN(CCC(=O)Nc2ccccc2)CC1	-26.8	
Cc1cc([N+](=O)[O-])ccc1NC(=O)C1CCCO1 (centres undefined)	59.8	
Cc1ccc(S(=O)(=O)c2c(N)n(C)c3nc4ccccc4nc23)cc1		0.928 µM (active)
